This is part of a sample that, as a whole, favours compounds with a hit. Of some 83,000 tested, about 20% had one in any assay.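 Results are percent growth after 48 hours of single-concentration exposure. 100 means growth as in untreated cells, lower positive values show inhibition; negative values down to -100 show cell death.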 Values without a mark were called inactive. Activity calls are given as the source filed them. How the source made its calls: active means growth percent below 10; inactive means the rest.
Each molecule was assayed on CCRF-CEM leukemia (assay: NCI-60 one-dose screen, 48 h (100 = growth as untreated, 0 = no growth, -100 = all killed)). Settings: 10 µM unless noted.
With `COc1cc(C(=O)NN=C2c3ccccc3-c3ccccc32)cc(OC)c1OC` the growth was 25.5%.
With `COc1cc(-c2c3c(c(Br)n2Cc2ccccc2)-c2nc(N)sc2CC3)cc(OC)c1OC` the growth was 44.4%.
With `O=C(Nc1ccc(-c2nc3cc4ccccc4cc3[nH]2)cc1)c1cccc(Br)c1` the growth was 77%.
In the case of `Cc1cc(Nc2ccc(OCc3ccccc3)cc2)nc2cc(O)ccc12`, the growth is reported as 8.27% (active).
Molecule `Nc1nonc1-n1nncc1-c1cccnc1` has a growth of 106%.
For `N#C/C(=C1\SC(=O)CN1c1ccccc1)c1nc2ccccc2s1`, the growth was 84.4%.
Work on `Clc1ccc(-c2nnc(COc3ccc(C4=NNC(c5ccco5)C4)cc3)o2)cc1` (stereo not drawn) yielded a growth of 84.7%.
For `CCOC(=O)CSc1c(-c2ccccc2)c2cc(Cl)ccc2[nH]c1=O`, the growth was 95.7%.
For `COC(=O)C1(C)COP(=O)(Nc2ccc(OC)cc2)OC1` (stereo not drawn), the growth was 102%.
With `CC1=C(CC(=O)c2cccc([N+](=O)[O-])c2)C(=O)c2ccccc2C1=O` the growth was 4.59% (active).
With `N#Cc1c(N)nc2c(c1N)C(c1ccc(F)cc1)c1ccc(N)cc1O2` (stereo not drawn) the growth was 99.9%.
In the case of `O=C(Nc1nc2c(s1)CCc1c-2c(Br)n(Cc2ccccc2)c1Br)c1ccccc1`, the growth is reported as 77%.
With `CN(C)CCNc1cc(-c2ccccc2)nc2ccccc12` the growth was -9.11% (active).
`O=S(=O)(c1ccc(NC(=S)NC23CC4CC(CC(C4)C2)C3)cc1)N1CCCCC1` gave a growth of 13.9%.
Molecule `CCCCc1c(CCC)c(=N)c2ccccc2n1C` has a growth of 49.8%.
In the case of `COc1ccccc1N1C(=N)S/C(=C\c2ccc(OCc3ccccc3F)cc2)C1=O`, the growth is reported as 65.8%.
`Cc1ccc(S(=O)(=O)c2c(COC(=O)c3cccc(C)c3)c(-c3ccccc3)nn2C)cc1` was tested, and the growth was -7.63% (active).
For `COc1ccc(-c2nc(N3CCN(C(=O)C4CCCCC4)CC3)c3c4c(sc3n2)CCCC4)cc1`, the growth was 5.79% (active).
`CC(=Nc1ccccc1)C1=C(O)C(Cc2ccc(F)cc2)NC1=O` (stereo not drawn) gave a growth of 10.7%.
`CCOc1ccccc1CN1CCc2nc3cc(C(C)(C)C)[nH]n3c(=O)c2C1` was tested, and the growth was 91.8%.
With `COc1cc(C(=O)O/N=C(\N)Cc2cccc3ccccc23)cc(OC)c1OC` the growth was -5.01% (active).
`O=C1OC(c2ccccc2)(c2ccccc2)c2ccsc21` was tested, and the growth was 89.2%.
`COc1ccc2sc(N(Cc3cccnc3)C(=O)c3ccc(C#N)cc3)nc2c1` showed a growth of 72.1%.
For `O=C(NC1CCN(Cc2ccccc2)CC1)c1cc(C(=O)NC2CCN(Cc3ccccc3)CC2)cc(C(=O)NC2CCN(Cc3ccccc3)CC2)c1`, the growth was 2.34% (active).
With `Oc1c(CN2CCN(c3ccccc3F)CC2)cc(Br)c2cccnc12` the growth was 1.46% (active).
For `O=C(Nc1ccc(Cl)cc1)N1CCN(c2ccc3nncn3n2)CC1`, the growth was -9.45% (active).
Molecule `Cc1[nH]c2ccccc2c(=O)c1CC=C(Cl)Cl` has a growth of 21.5%.
In the case of `COc1ccc(C)c2sc(N(Cc3cccnc3)C(=O)c3ccc(C#N)cc3)nc12`, the growth is reported as 8.67% (active).
For `O=C(Cc1ccccc1)NC(c1ccc(Cl)cc1)c1c(O)ccc2ccccc12` (stereo not drawn), the growth was 13.4%.
`CCOC(=O)C1=CN(C)C=C(C(=O)OCC)C1c1cc(Br)c(OCC)c(OC)c1` was tested, and the growth was 32.9%.
In the case of `COc1ccc(/C=C/C(=O)c2ccc3cc(OC)c(OC)cc3c2)cc1OC`, the growth is reported as 32.8%.
In the case of `CCC1=C[C@@H]2CN(C1)Cc1c([nH]c3ccccc13)[C@@](C(=O)OC)(c1cc3c(cc1OC)N(C)[C@H]1[C@@](O)(C(=O)OC)[C@H](OC(C)=O)[C@]4(CC)[C@@H]5C[C@@H]5CN5CC[C@]31[C@@H]54)C2`, the growth is reported as 1.97% (active).
Molecule `COc1ccc(-c2nsc3c2NC(=O)CC3c2ccc3c(c2)OCCO3)cc1` (stereo not drawn) has a growth of 14%.
Molecule `CCCCNc1nc(NC(C)(C)C)nc(NC(C)(C)C)n1` has a growth of 42.4%.
With `CCOc1ccc2nc(C)cc(Nc3ccc(Br)cc3)c2c1` the growth was 90.3%.
Molecule `Cc1ccc(Nc2nc(N)c3ccccc3n2)cc1Cl` has a growth of 48.3%.
Molecule `CCOC(=O)C1=C(C)N=c2s/c(=C\c3cc(Cl)ccc3O)c(=O)n2C1c1ccc(OC)cc1` (stereo not drawn) has a growth of 85.3%.
Molecule `COC(=O)[C@@H]1CCCN1C(=O)[C@H]1CCCN1C(=O)[C@@H](Cc1c[nH]c2ccccc12)NC(=S)Nc1cc(C(F)(F)F)cc(C(F)(F)F)c1` has a growth of 36.3%.
In the case of `COc1ccc(-c2cc(=O)c3c(OC)c4ccoc4c(/C=C/C=O)c3o2)cc1`, the growth is reported as 0.782% (active).

What follows are molecules tested on MOLT-4 leukemia in the same assay as above. Settings: 10 µM unless noted.
In the case of `COc1cc(C(=O)NN=C2c3ccccc3-c3ccccc32)cc(OC)c1OC`, the growth is reported as 39.3%.
Molecule `COc1cc(-c2c3c(c(Br)n2Cc2ccccc2)-c2nc(N)sc2CC3)cc(OC)c1OC` has a growth of 50.6%.
`O=C(Nc1ccc(-c2nc3cc4ccccc4cc3[nH]2)cc1)c1cccc(Br)c1` was tested, and the growth was 85.4%.
Work on `Cc1cc(Nc2ccc(OCc3ccccc3)cc2)nc2cc(O)ccc12` yielded a growth of 26%.
`Nc1nonc1-n1nncc1-c1cccnc1` gave a growth of 91.4%.
Molecule `N#C/C(=C1\SC(=O)CN1c1ccccc1)c1nc2ccccc2s1` has a growth of 84.2%.
`Clc1ccc(-c2nnc(COc3ccc(C4=NNC(c5ccco5)C4)cc3)o2)cc1` (stereo not drawn) gave a growth of 85.5%.
For `CCOC(=O)CSc1c(-c2ccccc2)c2cc(Cl)ccc2[nH]c1=O`, the growth was 88.3%.
With `COC(=O)C1(C)COP(=O)(Nc2ccc(OC)cc2)OC1` (stereo not drawn) the growth was 99.2%.
`CC1=C(CC(=O)c2cccc([N+](=O)[O-])c2)C(=O)c2ccccc2C1=O` gave a growth of 36.5%.
`N#Cc1c(N)nc2c(c1N)C(c1ccc(F)cc1)c1ccc(N)cc1O2` (stereo not drawn) was tested, and the growth was 96.4%.
In the case of `O=C(Nc1nc2c(s1)CCc1c-2c(Br)n(Cc2ccccc2)c1Br)c1ccccc1`, the growth is reported as 83.1%.
In the case of `CN(C)CCNc1cc(-c2ccccc2)nc2ccccc12`, the growth is reported as 0.855% (active).
With `O=S(=O)(c1ccc(NC(=S)NC23CC4CC(CC(C4)C2)C3)cc1)N1CCCCC1` the growth was -14.7% (active).
In the case of `CCCCc1c(CCC)c(=N)c2ccccc2n1C`, the growth is reported as 60.6%.
`COc1ccccc1N1C(=N)S/C(=C\c2ccc(OCc3ccccc3F)cc2)C1=O` gave a growth of 53%.
For `Cc1ccc(S(=O)(=O)c2c(COC(=O)c3cccc(C)c3)c(-c3ccccc3)nn2C)cc1`, the growth was -11.2% (active).
For `COc1ccc(-c2nc(N3CCN(C(=O)C4CCCCC4)CC3)c3c4c(sc3n2)CCCC4)cc1`, the growth was 1.83% (active).
`CC(=Nc1ccccc1)C1=C(O)C(Cc2ccc(F)cc2)NC1=O` (stereo not drawn) showed a growth of 14.5%.
For `CCOc1ccccc1CN1CCc2nc3cc(C(C)(C)C)[nH]n3c(=O)c2C1`, the growth was 94.7%.
For `COc1cc(C(=O)O/N=C(\N)Cc2cccc3ccccc23)cc(OC)c1OC`, the growth was 1.56% (active).
In the case of `O=C1OC(c2ccccc2)(c2ccccc2)c2ccsc21`, the growth is reported as 76%.
`COc1ccc2sc(N(Cc3cccnc3)C(=O)c3ccc(C#N)cc3)nc2c1` showed a growth of 57.8%.
In the case of `O=C(NC1CCN(Cc2ccccc2)CC1)c1cc(C(=O)NC2CCN(Cc3ccccc3)CC2)cc(C(=O)NC2CCN(Cc3ccccc3)CC2)c1`, the growth is reported as 45.8%.
With `Oc1c(CN2CCN(c3ccccc3F)CC2)cc(Br)c2cccnc12` the growth was 5.58% (active).
In the case of `O=C(Nc1ccc(Cl)cc1)N1CCN(c2ccc3nncn3n2)CC1`, the growth is reported as -41.5% (active).
Work on `Cc1[nH]c2ccccc2c(=O)c1CC=C(Cl)Cl` yielded a growth of 19.3%.
`COc1ccc(C)c2sc(N(Cc3cccnc3)C(=O)c3ccc(C#N)cc3)nc12` was tested, and the growth was 3.94% (active).
For `O=C(Cc1ccccc1)NC(c1ccc(Cl)cc1)c1c(O)ccc2ccccc12` (stereo not drawn), the growth was 9.11% (active).
With `CCOC(=O)C1=CN(C)C=C(C(=O)OCC)C1c1cc(Br)c(OCC)c(OC)c1` the growth was 27.5%.
With `COc1ccc(/C=C/C(=O)c2ccc3cc(OC)c(OC)cc3c2)cc1OC` the growth was 30.7%.
`CCC1=C[C@@H]2CN(C1)Cc1c([nH]c3ccccc13)[C@@](C(=O)OC)(c1cc3c(cc1OC)N(C)[C@H]1[C@@](O)(C(=O)OC)[C@H](OC(C)=O)[C@]4(CC)[C@@H]5C[C@@H]5CN5CC[C@]31[C@@H]54)C2` was tested, and the growth was -3.35% (active).
Work on `COc1ccc(-c2nsc3c2NC(=O)CC3c2ccc3c(c2)OCCO3)cc1` (stereo not drawn) yielded a growth of 28.3%.
With `CCCCNc1nc(NC(C)(C)C)nc(NC(C)(C)C)n1` the growth was 39.1%.
For `CCOc1ccc2nc(C)cc(Nc3ccc(Br)cc3)c2c1`, the growth was 88.6%.
`Cc1ccc(Nc2nc(N)c3ccccc3n2)cc1Cl` gave a growth of 48.9%.
In the case of `CCOC(=O)C1=C(C)N=c2s/c(=C\c3cc(Cl)ccc3O)c(=O)n2C1c1ccc(OC)cc1` (stereo not drawn), the growth is reported as 96.4%.
`COC(=O)[C@@H]1CCCN1C(=O)[C@H]1CCCN1C(=O)[C@@H](Cc1c[nH]c2ccccc12)NC(=S)Nc1cc(C(F)(F)F)cc(C(F)(F)F)c1` showed a growth of 16.3%.
`COc1ccc(-c2cc(=O)c3c(OC)c4ccoc4c(/C=C/C=O)c3o2)cc1` was tested, and the growth was -8.67% (active).
